# In ChEMBL document CHEMBL1157539, “Thousands of chemical starting points for antimalarial lead identification” (Nature, 2010):
# In all, about 13,000 compounds were measured (“IFI”: median about 4, highest 2% from about 17 on). Many of the other results were omitted from the sample, so the highest values are more common in it than they were.
# Test: GSK_TCMDC: Inhibition Frequency Index (IFI). The number of non-kinase HTS assays where a compound showed > 50 % inhibition, expressed as a percentage of the number of such assays in which the compound was tested
# Type: functional
row,SMILES,IFI [%]
1,CCN(CC)CCCC(C)N=c1cc(C=Cc2ccc([N+](=O)[O-])cc2)[nH]c2ccc(OC)cc12 (stereo not given),1.65
2,CCCN1CCN(c2cc(S(=O)(=O)Nc3ccc(C(=O)NCc4cccc(C(F)(F)F)c4)cc3)ccc2OC)CC1,24.1
3,COc1ccc(C=NN=c2cc(C)[nH]c3ccc(C)cc23)c2ccccc12,7.09
4,Cc1cc(N[C@@H](Cc2ccccc2)C(=O)NCCc2ccccc2)nc(NCC2CCCCC2)n1,11.4
5,N=C1N=C(N)NC2(CCCCC2)N1OCCOc1ccc(Cc2ccccc2)cc1,27.6
6,CCC(=O)Nc1ccc(Nc2nc(C)cc(N3CCCC3)n2)cc1,7.84
7,COc1ccc(NC(=O)CCNc2cc(C)nc(NCCc3ccc(F)cc3)n2)cc1,4.88
8,O=C(c1ccc([N+](=O)[O-])o1)N1CCC(Cc2ccc(C(F)(F)F)cc2)CC1,9.52
9,OC(CNc1ccnc(Nc2ccc(Cl)cc2)n1)c1cccc(C(F)(F)F)c1 (stereo not given),16.3
10,FC(F)(F)c1ccccc1OCc1cc(-c2ccncc2)c(COc2ccccc2C(F)(F)F)cc1C1=CCNCC1,10.6
11,Cc1cc(Cl)c(Cl)cc1NC(=O)Nc1cccc(C(F)(F)F)c1,6.52
12,Cn1cc(-c2ccnc3[nH]c(-c4cccc(CNC5CCC(O)CC5)c4)cc23)cn1 (stereo not given),8.11
13,CC1(C)NC(N)=NC(=N)N1OCCOc1cccc(C(F)(F)F)c1,3.7
14,Cc1cccc2nc(-c3cccc(-c4cccc(NC(=O)C(C)CN(C)C)c4)c3)[nH]c12 (stereo not given),3.6
15,CCOC(=O)c1cc2c(CCN3C(=O)c4ccccc4C3=O)cn(C)c2cc1-c1ccncc1,30.4
16,COC(=O)c1ccc2nc(-c3cc(-c4cccc(-c5ccccc5)c4)cnc3N)[nH]c2c1,2.94
17,CN(C)CCNCc1cccc(-c2ccc3c(Nc4cc(O)c(Cl)cc4F)ccnc3c2)c1,3.68
18,C=CCC1OC(=O)c2cc(OC)cc(OC)c21 (stereo not given),33.6
19,CCCCOc1c(CCNCCCCNCCc2cc(OC)c3ccccc3c2OCCCC)cc(OC)c2ccccc12,15
20,COc1ccc(NS(=O)(=O)c2ccc(C(=O)Nc3ccc(OC(F)(F)F)cc3)cc2)cc1N1CCN(CC2CC2)CC1,8.49
21,O=C(Nc1ccc(Cl)c(C(F)(F)F)c1)N[C@H]1CCN(CCCCCNC(=O)C2CC2c2ccc(Cl)c(Cl)c2)C1 (stereo not given in full),12.2
22,CC(C)N1CCN(C(CN2CCN(CCCOc3cccc(F)c3)CC2)c2ccc(F)cc2)CC1 (stereo not given),6.2
23,COCCN1CCN(Cc2ccc(-c3ccc(-c4nc5cccc(C)c5[nH]4)s3)cc2)CC1,6.86
24,O=C(Oc1ccc(C2CNCCc3c2cc(OC(=O)c2ccc(O)cc2)c(OC(=O)c2ccc(O)cc2)c3Cl)cc1)c1ccc(O)cc1 (stereo not given),5.07

row,SMILES,IFI [%]
1,COc1ccc2c(N/N=C/c3ccccc3[N+](=O)[O-])ccnc2c1,3.62
2,O=S(=O)(Nc1cccc(CCN2CCC(N3CCCCC3)CC2)c1)c1cccc2ccccc12,8.06
3,COc1ccc(-c2cnc3ccc(NCCCO)nn23)cc1OC,6.77
4,CC(C)CCCC(C)(C)NC[C@@H](O)[C@H](Cc1ccccc1)NC(=O)c1cccc(CCC2CC2)c1,22.4
5,Cc1ccc(Nc2nc(C)cc(NC3CC3)n2)cc1,4.62
6,COc1ccc(CCN(C)CCOc2ccc(NC(=O)c3cccc4cc5ccccc5nc34)cc2)cc1OC,6.67
7,O=C(N[C@H]1CCN(Cc2ccc(OCCN3CCNCC3)c(Br)c2)C1)c1ccc(Cl)c(Cl)c1,6.9
8,CCOc1cc(CNCCCCCCNCc2cc(OCC)c(OCC)c3ccccc23)c2ccccc2c1OCC,18.8
9,O=C(Nc1ccc([N+](=O)[O-])cc1O)Nc1ccccc1Oc1ccccc1,17
10,COc1ccc(NC(=O)c2ccc(-c3ccc(-c4cccnc4)cc3)c(C)c2)cc1OCCN(C)C,6.9
11,Oc1ccc(CCNc2nc(NCc3ccccc3-c3ccccc3)nc(N3CCCNCC3)n2)cc1,18.2
12,Cc1ccc(Nc2nccc(NCC(O)c3cccc(F)c3)n2)cc1 (stereo not given),9.71
13,Cc1cccc(Nc2nccc(Nc3cccc(C(=O)NCCN4CCOCC4)c3)n2)c1,0
14,CC1(C)N=C(NC(=O)Nc2ccc([N+](=O)[O-])cc2)N=C(N)N1OCc1cccc2ccccc12,1.46
15,COc1ccc(CCNC(C)Cc2ccc(C(=O)Nc3ccc(CC(C)NCCc4cccc(Cl)c4)cc3)cc2)cc1 (stereo not given),9.86
16,O=[N+]([O-])c1ccc(CNCCCCCCNCc2ccc([N+](=O)[O-])c3ccccc23)c2ccccc12,10.3
17,COc1ccc(CCN(C)CCCN2CCC(NC(=O)c3cccc4c(=O)c5ccccc5sc34)CC2)cc1OC,21.9
18,COc1cc2nc(N3CCC(CNCc4ccc(-c5ccc(C(F)(F)F)cc5)cc4)CC3)nc(N)c2cc1OC,17.1
19,Cc1cc(N[C@@H](Cc2ccccc2)C(=O)NC2CCCC2)nc(Nc2ccccc2)n1,7.32
20,NC(=O)C1CCN(Cc2ccc(-c3ccc(-c4nc5cc(F)ccc5[nH]4)cc3)cc2)CC1,4.72
21,CC(C)Oc1ccc2ccccc2c1CNCCCCCCNCc1c(OC(C)C)ccc2ccccc12,18.5
22,CCCCC(CCCC)CN1C(=O)C(c2ccccc2)(c2ccccc2)N=C1N,20.9
23,CC(C)[C@H](NC(=O)c1c(F)cccc1F)C(=O)Nc1ccc(Cc2nc3ccccc3s2)cc1,1.96
24,Cc1cc(N[C@@H](Cc2ccccc2)C(=O)NCc2cccc(F)c2)nc(NCCOc2ccccc2)n1,6.98

row,SMILES,IFI [%]
1,COc1cc(NCCCCNc2ccc(Cl)c(Cl)c2)nc2ccccc12,26.5
2,COC(=O)C(c1ccc(NC(=O)[C@H](CC(C)C)NC(=O)OC(C)(C)C)cc1)c1ccc(NC(=O)[C@H](CC(C)C)NC(=O)OC(C)(C)C)cc1,0
3,COc1cccc(OC)c1OCCCON1C(=N)N=C(N)NC1(C)C,2.9
4,CCCNCc1ccc(-c2ccc(CN(CCOC)C(=O)c3cccc(C#N)c3)cc2)nc1,0.7
5,c1ccc(COc2ccc(C3CCCCC3)cc2)nc1,2.9
6,N=C(N)Nc1nccc(NCc2ccccc2)n1,5.3
7,Cc1cc(N[C@@H](Cc2ccccc2)C(=O)NCCCOC(C)C)nc(NCCc2ccc(F)cc2)n1,2.44
8,COc1ccc(Cn2c(Nc3cccc(C(F)(F)F)c3)nc3cc(C(=O)NCCCN(C)C)ccc32)cc1Cl,2.14
9,C#CCNCc1ccc(-c2ccc(-c3nc4cc(C(F)(F)F)ccc4[nH]3)s2)cc1,8.82
10,Clc1ccc(Nc2nc3nonc3nc2Nc2ccc(Cl)c(Cl)c2)cc1,19.4
11,Cc1cc(N[C@@H](Cc2ccccc2)C(=O)NCc2cccc(F)c2)nc(NCCc2ccc(F)cc2)n1,9.09
12,COc1ccc2nc(C)cc(NCc3cccc4ccccc34)c2c1,1.46
13,Cc1cccc2nc(-c3cccc(-c4cccc(NC(=O)Cc5c[nH]cn5)c4)c3)[nH]c12,4.63
14,COc1ccccc1NC(=O)Nc1cccc(-c2cccc(-c3nc4cccc(C)c4[nH]3)c2)c1,3.03
15,Cc1nc(C)c(-c2ccc(S(=O)(=O)c3ccc(Cl)cc3)cc2)c(O)c1Cl,0.78
16,Cn1c(=O)c2cc(C(=O)NCCCN3CCCCCC3)sc2c2ccccc21,3.23
17,CN1CCN(Cc2ccc(-c3ccc4ncnc(Nc5ccc(OCc6ccccc6)cc5)c4c3)o2)CC1,6.98
18,NS(=O)(=O)c1cccc(-c2ccc3nccc(-c4cccc(S(N)(=O)=O)c4)c3c2)c1,0
19,O=C(Nc1cccc([N+](=O)[O-])c1)Nc1ccc(Cl)c(C(F)(F)F)c1,10
20,C=CCOC(=O)N1CCC(CNCc2ccc(-c3ccc(-c4nc5ccccc5[nH]4)s3)cc2)C1 (stereo not given),11
21,O=C(Nc1ccc(C(F)(F)F)cc1)c1ccc(S(=O)(=O)NC2CCN(CC3CCCCC3)CC2)cc1,2.41
22,Cc1[nH]c(C)c(-c2ccc(OCCCc3ccccn3)cc2)c(=O)c1Br,0
23,FC(F)(F)c1ccc2[nH]c(-c3cccc(-c4cccc(CN5CCN(c6ccncc6)CC5)c4)c3)nc2c1,11.5
24,Cc1cccc(C)c1N1CCN(C2CCC(NC(=O)c3cc4ccccc4[nH]3)CC2)CC1 (stereo not given),13.2

row,SMILES,IFI [%]
1,FC(F)(F)c1cccc(Nc2nc3nonc3nc2NC2C3CC4CC(C3)CC2C4)c1 (stereo not given),20.6
2,CCn1c(Sc2ccc([N+](=O)[O-])c(C#N)c2)nnc1-c1ccc(Cl)cc1,3.4
3,COc1cc(CNCCCCCCNCc2cc(OC)cc3ccccc23)c2ccccc2c1,10.1
4,c1cc(CN2CCCCC2)cc(-c2ccc(-c3nc4ccccc4[nH]3)s2)c1,2.86
5,Cc1ccc(/C=C/C(=O)NC2CCC(N3CCC(c4ccccc4C)CC3)CC2)cc1F (stereo not given),13.3
6,Cc1cccc2nc(-c3cccc(-c4cccc(NC(=O)COc5ccccc5C(N)=O)c4)c3)[nH]c12,6.09
7,Nc1c2c(nc3cc(NC(=O)c4ccc([N+](=O)[O-])cc4)ccc13)CCCC2,0
8,O=C(Nc1ccc(Cl)c(Cl)c1)Nc1ccccc1N1CCNCC1,15
9,CCC(C)c1cccc(C(C)CC)c1OCCCON1C(N)=NC(N)=NC1(C)C (stereo not given),24.1
10,Nc1ccc2[nH]cc(C3CCN(CCC4CCN(C(=O)/C=C/c5ccc(Cl)c(Cl)c5)CC4)CC3)c2n1,8.76
11,Clc1ccc(OCCC2CCN(CCCCCCN3CCCCC3)CC2)cc1Cl,9.87
12,COc1cc(CNCCCCCCNCc2cc(OC)c3ccccc3c2OC)c(OC)c2ccccc12,17.3
13,C[C@H](Cc1ccc(OCCCCOc2ccc(C[C@@H](C)NC[C@H](O)c3cccc(Cl)c3)cc2)cc1)NC[C@H](O)c1cccc(Cl)c1,11.6
14,CCN(CC)CCCC(C)N/C(=N\c1ccccc1Br)Nc1ccc(C#N)cc1O (stereo not given),0
15,CCCN(CCC)C(=O)c1cc(C(=O)N[C@@H](Cc2ccccc2)[C@H](O)CNC(C)(C)c2cccc(OC)c2)cc(N2CCCCS2(=O)=O)c1,3.62
16,CCN(CCCN1CCCCC1)c1cc(C)nc(Nc2ccc(Cl)cc2C)n1,5
17,Cc1[nH]c(C)c(-c2csc3ccccc23)c(=O)c1Cl,0
18,Cc1cccc(CNc2nc(C)cc(N[C@@H](Cc3ccccc3)C(=O)NCc3cccc(F)c3)n2)c1,19.1
19,CCCOc1ccc2ccccc2c1CNCCCCCCNCc1c(OCCC)ccc2ccccc12,17.6
20,CCn1c(-c2nonc2N)nc2c(-c3cccc(NC(=O)Nc4ccc(C(F)(F)F)cc4)c3)ncc(OCCCN)c21,19.1
21,CCOC(=O)c1ccc(NC(=O)Nc2ccc(-c3cccc(-c4nc5cc(F)ccc5[nH]4)c3)cc2)cc1,4.95
22,O=C(Nc1cccc(-c2cccc(-c3ccc(F)cc3)n2)c1)c1ccc([N+](=O)[O-])o1,19.1
23,N=C1N=C(N)NCN1OCc1ccc(Cl)c(Cl)c1,0.72
